This note sets out measurements from PubChem BioAssay.

Test [1] is described as follows: HepG2 liver cancer cell viability effects, profiling panel, resazurin fluorescence, 24 h, PK04 Diversity Set (AID 1172). The conditions noted are these: higher = more signal.
Test [2] in a line: basal S. cerevisiae growth modulation, no modifier, primary screen, OD600, strain BY4716, 24 h, basal condition (AID 1173). The conditions noted are these: OD600, 24 h, higher = more signal, called active from +8 up or from −8 down.
Test [3] in a line: MM1S myeloma cell viability, profiling panel, resazurin fluorescence, basal, 24 h, PK04 Diversity Set (AID 1174). The note with it: higher = more signal, called active from +8 up or from −8 down.
Test [4] deals with Dihydroorotate dehydrogenase (quinone), mitochondrial (Plasmodium falciparum (isolate 3D7)) (UniProt Q08210). The test is described as follows: PfDHODH enzyme inhibitors, primary screen, biochemical, C-terminal His tag, absorbance 600 nm (AID 1175).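 Further: recombinant parasite enzyme with a five histidine tag at its C terminus.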 The conditions noted are these: DCIP absorbance 600 nm, higher = more signal, called active from +8 up or from −8 down.
Chain of Dihydroorotate dehydrogenase (quinone), mitochondrial (Plasmodium falciparum (isolate 3D7)) (Q08210 whole entry, looked up): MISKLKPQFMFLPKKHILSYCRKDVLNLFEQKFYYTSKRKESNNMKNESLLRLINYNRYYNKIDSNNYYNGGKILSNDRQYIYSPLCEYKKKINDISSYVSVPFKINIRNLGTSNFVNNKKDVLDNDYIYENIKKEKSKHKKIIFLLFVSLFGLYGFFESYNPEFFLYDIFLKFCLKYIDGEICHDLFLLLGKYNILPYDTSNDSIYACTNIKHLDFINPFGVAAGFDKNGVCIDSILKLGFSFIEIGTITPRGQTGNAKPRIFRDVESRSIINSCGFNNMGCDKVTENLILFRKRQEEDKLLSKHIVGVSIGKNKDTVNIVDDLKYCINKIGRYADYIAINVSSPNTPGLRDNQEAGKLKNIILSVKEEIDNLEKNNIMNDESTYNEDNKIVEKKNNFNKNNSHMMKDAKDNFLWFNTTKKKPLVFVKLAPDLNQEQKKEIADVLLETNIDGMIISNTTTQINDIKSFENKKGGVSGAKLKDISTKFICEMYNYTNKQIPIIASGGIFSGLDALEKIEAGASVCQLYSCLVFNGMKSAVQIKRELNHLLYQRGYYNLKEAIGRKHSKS
The nature of test [5]: P. aeruginosa biofilm formation inhibitors, primary screen, strain PAO1, LB-PBS medium, absorbance 600 nm (AID 1176). The conditions noted are these: P. aeruginosa PAO1 growth/biofilm, A600, 12 h; higher = more signal.
Test [6] can be described thus: S. cerevisiae RM11-1a growth modifiers, primary screen, strain RM11-1a, OD600, basal, 24 h (AID 1177).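 Further: cultures grown under basal conditions with no added stressor.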 The conditions noted are these: OD600, 24 h, higher = more signal, called active from +8 up or from −8 down.
Test [7] is described as follows: E. coli acrAB mutant growth effects, primary screen, E. coli filamentation inducers, strain DRC39, OD650, 24 h (AID 1178).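 Further: growth measured as culture turbidity by optical density at 650 nm.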 The note with it: higher = more signal, called active from +8 up or from −8 down.
The nature of test [8]: E. coli acrAB mutant growth effects, primary screen, E. coli filamentation inducers, strain DRC39, OD650, 48 h (AID 1179).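 Further: screen aims at cell division blockers that make cells filament.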 The note with it: E. coli DRC39 delta-acrAB growth, higher = more signal, called active from +8 up or from −8 down.
Test [9] can be described thus: RPMI8226 myeloma cell viability, profiling panel, resazurin fluorescence, basal, 24 h, PK04 Diversity Set (AID 1180).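 Further: RPMI8826 multiple myeloma cell line at 5000 cells per well.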 The note with it: higher = more signal.
The target of test [10] is E3 ubiquitin-protein ligase XIAP (Homo sapiens) (UniProt P98170). Nature of the test: XIAP binders, primary screen, biophysical, small-molecule microarray, fluorescence 635 nm (AID 1181).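 Further: score merges 667 nm emission and signal to noise over triplicate slides.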 The note with it: small-molecule microarray binding, higher = more signal.
Chain of E3 ubiquitin-protein ligase XIAP (Homo sapiens) (P98170 whole entry, looked up): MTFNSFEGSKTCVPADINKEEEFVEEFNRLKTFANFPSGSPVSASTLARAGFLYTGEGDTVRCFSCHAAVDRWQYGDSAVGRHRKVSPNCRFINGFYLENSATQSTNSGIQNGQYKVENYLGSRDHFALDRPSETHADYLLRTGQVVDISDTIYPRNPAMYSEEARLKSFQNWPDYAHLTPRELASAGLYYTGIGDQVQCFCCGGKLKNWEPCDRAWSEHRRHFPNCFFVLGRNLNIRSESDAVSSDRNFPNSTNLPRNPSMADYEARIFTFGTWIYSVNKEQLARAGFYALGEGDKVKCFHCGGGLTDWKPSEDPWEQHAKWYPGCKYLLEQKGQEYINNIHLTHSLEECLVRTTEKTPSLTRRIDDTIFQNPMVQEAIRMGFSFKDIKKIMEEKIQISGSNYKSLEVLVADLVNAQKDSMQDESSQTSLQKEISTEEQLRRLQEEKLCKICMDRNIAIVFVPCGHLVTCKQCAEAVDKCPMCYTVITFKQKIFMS
Test [11] relates to XIP peptide (Xip251-270) binding. Nature of the test: small-molecule binders of XIP peptide, primary screen, biochemical, small-molecule microarray, fluorescence 635/667 nm, 0.1 µg/mL protein (AID 1182). The conditions noted are these: fluorescent protein binding, 635 nm, higher = more signal, called active from +8 up or from −8 down.
The test system of another test is XIP peptide (Xip251-270). Nature of the test: small-molecule binders of XIP peptide, primary screen, biochemical, small-molecule microarray, fluorescence 635/667 nm, 0.5 µg/mL protein (AID 1183). The conditions noted are these: small-molecule microarray binding, fluorescence 635 nm; higher = more signal.
Test [12] in a line: Plasmodium falciparum growth inhibition, primary screen, strain 3D7, DAPI fluorescence, 100 nL (AID 1184).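 Further: parasites grown inside human red blood cells in medium with human serum.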 The conditions noted are these: P. falciparum 3D7 growth, 3 d, higher = more signal.
The target in test [13] is Homeobox protein Hox-A13 (Mus musculus) (UniProt Q62424). The test is described as follows: inhibitors of HoxA13-DNA binding, primary screen, biochemical, fluorescence polarization, labeled oligonucleotide (AID 1185). The note with it: 15 min, higher = more signal, called active from +8 up or from −8 down.
Chain of Homeobox protein Hox-A13 (Mus musculus) (Q62424 whole entry, looked up): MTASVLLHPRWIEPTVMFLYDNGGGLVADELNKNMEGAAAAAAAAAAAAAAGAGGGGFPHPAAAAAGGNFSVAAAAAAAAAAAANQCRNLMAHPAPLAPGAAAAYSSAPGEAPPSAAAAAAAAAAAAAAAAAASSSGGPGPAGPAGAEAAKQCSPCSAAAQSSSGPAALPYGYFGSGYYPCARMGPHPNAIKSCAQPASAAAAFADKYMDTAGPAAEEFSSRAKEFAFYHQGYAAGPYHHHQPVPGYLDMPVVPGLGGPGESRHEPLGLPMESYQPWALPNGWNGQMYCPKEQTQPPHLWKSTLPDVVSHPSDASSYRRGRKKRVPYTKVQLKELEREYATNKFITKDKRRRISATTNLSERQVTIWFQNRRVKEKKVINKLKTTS
A short description of test [14]: inhibitors of hydroxyurea-induced Chk1 phosphorylation, primary screen, imaging, HeLa, phospho-Chk1 antibody, percent positive cells (AID 1186). The conditions noted are these: hydroxyurea-induced phospho-Chk1 immunofluorescence imaging, higher = more signal.
Test [15] in a line: inhibitors of hydroxyurea-induced Chk1 phosphorylation, primary screen, imaging, HeLa, phospho-Chk1 nuclear intensity (AID 1187). The note with it: hydroxyurea-induced phospho-Chk1 immunofluorescence imaging, higher = more signal.

Active and inactive are the calls of the source. Unless noted, how the calls were made is not given here.

Regarding `COc1ccccc1CN1C(=O)c2ccccc2[C@](Cc2ccccc2I)(C(=O)NCc2ccccc2)[C@@H]1c1ccc(CO)cc1`, the z-score in test [1] is -0.583; in test [2], 0.511 (inactive); in test [3] it was -1.05 (inactive); in test [5] it was 0.0993 (inactive); in test [6], -0.283 (inactive); in [7] it was -0.331 (inactive). Also, the z-score in [8] was 0.363 (inactive); in test [9], -1.12; in test [12], -0.818; in test [13] it was -2.8 (inactive); in [14], 0.234 (inactive); in test [15] it was 0.365 (inactive). Also, the composite z-score in test [4] was -0.141 (inactive); in test [10] it was -0.16; in test [11] it was -0.501 (inactive); in the test with XIP peptide (Xip251-270), 0.801.

Take `Cc1ccc(S[C@]2(C(=O)NCCCN(C)C)CC(=O)N(Cc3ccccc3)[C@@H]2c2ccc(CO)cc2)cc1`: the z-score in test [1] was -0.519; in [2], -0.686 (inactive); in test [3] it was 0.833 (inactive); in test [5] it was 0.317 (inactive); in test [6], -0.358 (inactive); in test [7] it was -0.194 (inactive). Besides, the z-score in test [8] was -0.435 (inactive); in test [9], 0.63; in [12], -1.07; in test [13], -2.18 (inactive); in test [14] it was 0.327 (inactive); in [15], 0.603 (inactive). The composite z-score was -0.336 (inactive) in test [4], -0.185 in [10], -0.712 (inactive) in test [11] and 0.135 in the test on XIP peptide (Xip251-270).

In the case of `COc1ccc(C#Cc2ccc3c(c2)[C@]2(C(=O)N3)[C@H](c3ccc(OCCO)cc3)N3[C@H](c4ccccc4)[C@H](c4ccccc4)OC(=O)[C@H]3[C@@H]2C(=O)Nc2nc3ccccc3s2)cc1`, the z-score in test [1] is 0.534; in test [2], 0.436 (inactive); in [3], 0.217 (inactive); in test [5], 3.64 (inactive); in test [6] it was 1.55 (inactive); in test [7], 0.528 (inactive). The z-score in test [8] is 1.25 (inactive); in [9], 0.174; in [12], -1.3; in [13] it was 3.34 (inactive); in test [14], 0.141 (inactive); in test [15], 0.315 (inactive). The composite z-score in test [4] was -3.02 (inactive); in [10], 0.75; in test [11], 0.353 (inactive); with XIP peptide (Xip251-270), 0.522.

`C=C(C(=O)CC[C@@H](OC(=O)c1cccnc1)c1ccc(OCCO)cc1)C(C)C`: the z-score in [1] is -0.706; in test [2], -18.4 (active); in [3], -0.446 (inactive); in [5] it was 0.907 (inactive); in test [6], -22.2 (active); in [7], -0.706 (inactive). The z-score in test [8] is -0.694 (inactive); in test [9], -1.56; in [12] it was -0.496; in test [13] it was -3.94 (inactive); in test [14], 1.38 (inactive); in test [15], 1.36 (inactive). In addition, the composite z-score is -3.83 (inactive) in test [4], -0.184 in test [10], 1.15 (inactive) in test [11] and 0.611 in the test on XIP peptide (Xip251-270).

In the case of `CCN(CC)c1ccc(N2CC=CC34O[C@@H]5/C=C\CCC(C)OC(=O)C5[C@H]3C(=O)N(CCCCCCO)[C@@H]4C2=O)cc1` (some centres not stated), the z-score is -0.105 in test [1]; -0.0746 (inactive) in [2]; 0.384 (inactive) in test [3]; -0.497 (inactive) in test [5]; 0.251 (inactive) in test [6]; 1.37 (inactive) in [7]. Further, the z-score was 1.59 (inactive) in test [8]; 1.56 in [9]; 0.816 in [12]; -5.99 (inactive) in test [13]; -0.632 (inactive) in test [14]; -0.767 (inactive) in [15]. The composite z-score in test [4] was -0.788 (inactive); in [10], -0.0545; in [11], 0.76 (inactive); in the test on XIP peptide (Xip251-270) it was -0.0479.

`C#C[C@H](O[Si](C#CCCCCCC)(C(C)C)C(C)C)c1ccccc1`: the z-score is 0.465 in [1]; 0.0181 (inactive) in [2]; 0.221 (inactive) in test [3]; -0.984 (inactive) in test [5]; -0.0669 (inactive) in test [6]; 0.0687 (inactive) in [7]. Also, the z-score in test [8] was 0.577 (inactive); in test [9], 0.783; in test [12] it was -1.32; in test [13] it was -1.2 (inactive); in test [14] it was -0.0616 (inactive); in test [15], -0.0839 (inactive). The composite z-score was -0.719 (inactive) in test [4], 0.0406 in test [10], 0.0004 (inactive) in test [11] and -0.113 with XIP peptide (Xip251-270).

Consider `[N-]=[N+]=NCc1ccccc1C[C@]1(C(=O)NCC(O)CO)COC(c2ccc(OCCCO)cc2)=N1` (some centres not stated), for which the z-score in test [1] was 0.0117; in test [2] it was -1.46 (inactive); in test [3], -2.31 (inactive); in test [5], 0.19 (inactive); in test [6], -0.325 (inactive); in test [7], -0.0949 (inactive). In addition, the z-score was 0.0564 (inactive) in test [8]; -0.902 in test [9]; -2.04 in test [12]; -4.94 (inactive) in [13]; -0.0874 (inactive) in test [14]; -0.341 (inactive) in test [15]. For the same compound, the composite z-score in [4] was 0.0291 (inactive); in test [10], -0.163; in test [11], 0.54 (inactive); in the test on XIP peptide (Xip251-270) it was 0.376.
